Screening results as filed in PubChem BioAssay.
esBAF inh = Bmi1 luciferase reporter increase in mESCs, primary screen, esBAF inhibitor project, mouse ES cells, Bmi1 luciferase knock-in, single point; AID 602393, 2012; reporter increase, % at 12.5 µM; 24 h; 100% = twice the neutral-well signal; 350,000 compounds, 2% hits; in the data active means activation above about 40%;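 further: 0% = median of the plate's neutral control wells and 100% = double that signal; a rise in the Bmi1 reporter signal indicates esBAF inhibition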
TRPM1 prom inh = inhibitors of MITF-dependent TRPM1 promoter reporter, primary screen, cell-based, SK-MEL-5, single point, luciferase; 330,000 compounds, 0.83% hits; SK-MEL-5 TRPM1 promoter luciferase, 24 h; inhibition, % at 12.5 µM;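 active means mean inhibition across replicates of 60% or more, whatever share of single replicates reaches that level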
PAX8 inh HTS = inhibitors of PAX8-driven TPO luciferase reporter, primary screen, RMG-I cells, single concentration. SteadyGlo, 24 h. inhibition, % at 12.6 µM. 360,000 compounds, 1.2% hits. AID 652154, 2013;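 active means mean replicate inhibition at least 60% with every replicate also reaching 60%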;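 further: luciferase light reporting Pax8 driven TPO promoter activity; plate controls were median of neutral control wells for no effect and mitoxantrone controls for full effect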
EWS-Fli inh = EWS/Fli-driven NR0B1 reporter inhibitors, primary screen, A673 cells, NR0B1 luciferase, luminescence, MLPCN library. AID 651661, 2012. viability-normalised. 350,000 compounds, 0.67% hits. inhibition, % at 12.6 µM;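 active means mean inhibition of at least 50% after viability correction, with every replicate also passing that limit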;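 further: firefly luciferase signal divided by Alamar Blue viability fluorescence both relative to DMSO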
Wnt act = Wnt/beta-catenin pathway activators, primary screen, cell-based, plate reader, single point | 300,000 compounds, 1.2% hits | activation, % at 9.35 µM | Wnt/beta-catenin reporter cell assay, activator; in the data active means activation above about 30%, passing the limit was not always enough;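 further: 0% = neutral control wells and 100% = positive control wells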
MITF act = activators of MITF-driven TRPM1 promoter reporter, primary screen, cell-based, SK-MEL-5, luciferase, single point. SK-MEL-5 TRPM1-promoter luciferase, 24 h; % of positive control, neutral wells = 0. AID 588334, 2011. activation, % at 12.5 µM. 300,000 compounds, 0.75% hits;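 active means mean activation of at least 80% with every replicate also reaching 80%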;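 further: 0% = neutral control wells and 100% = parthenolide positive control wells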
An asterisk follows results filed as active; ? = inconclusive; nt = no result given. Hits are enriched below; roughly 4% of the tested compounds scored in any of these assays.

SMILES | esBAF inh | TRPM1 prom inh | PAX8 inh HTS | EWS-Fli inh | Wnt act | MITF act
C[C@@H]1CCCCO[C@@H](CN(C)Cc2ccc(Cl)c(Cl)c2)[C@H](C)CN([C@@H](C)CO)C(=O)c2cc(NS(=O)(=O)c3ccccc3)ccc2O1 | 1 | nt | 95* | 10 | nt | nt
C[C@@H]1CN([C@H](C)CO)S(=O)(=O)c2ccc(-c3cccnc3)cc2O[C@@H]1CN(C)C(=O)c1cccc(F)c1 | -7 | nt | nt | -4 | nt | nt
CCC1=Nc2cc(C(=O)NCCN3CCOCC3)ccc2Sc2ccc(C)cc21 | 4 | -4 | -4 | 6 | -2 | 7
O=C(C[C@H]1C=C[C@H](NC(=O)c2cccnc2)[C@H](CO)O1)NCc1ccncn1 | nt | nt | nt | -8 | nt | nt
CCc1nnc(NC(=O)Nc2ccccc2OC)s1 | ? | -125 | -162 | nt | -5 | 135*
O=C(COC(=O)c1ccc2ncsc2c1)Nc1cc(Cl)ccc1F | 28 | -5 | -51 | -8 | 3 | 5
C[C@H]1CN([C@@H](C)CO)C(=O)c2cc(-c3cccc(F)c3)cnc2O[C@H]1CN(C)C(=O)Nc1cc(F)ccc1F | -1 | nt | nt | -11 | nt | nt
Cc1ccc(C2=CSC3=NNC4(CCCCC4)NN23)cc1 | 66* | -58 | -92 | -97 | 0 | 59
Oc1ccc(CN2CCc3ccccc3C2)c2cccnc12 | -48 | 71* | nt | nt | nt | -68
OCc1cc(Br)ccc1OCc1nc2ccccc2s1 | 77* | -63 | nt | nt | nt | 75
COCC#Cc1cnc2c(c1)C(=O)N([C@H](C)CO)C[C@H](C)[C@H](CN(C)C(=O)c1cnccn1)O2 | -2 | nt | nt | -8 | nt | nt
COc1ccc(OC)c(-c2cc(C(=O)N/N=C(\C)c3cccnc3)c3ccccc3n2)c1 | -8 | 5 | 8 | nt | -5 | -1
COc1cccc(NC(=O)N[C@@H]2CC[C@H](CC(=O)NCc3ccncn3)O[C@@H]2CO)c1 | -2 | nt | -2 | 1 | nt | nt
Cc1ccc(SC2=C(Sc3ccc(C)cc3)C(=O)c3ccccc3C2=O)cc1 | 42* | 22 | 13 | 41 | 14 | -19
O=C([C@@H]1[C@@H](CO)[C@@H]2Cn3c(cccc3=O)[C@H]1N2C(=O)c1ccccc1)N1CCCCC1 | -6 | nt | -20 | 2 | nt | nt
c1cncc(-c2nnc(-c3ccco3)o2)c1 | 18 | -20 | nt | nt | nt | 25
CCCCCC(=O)c1c(C)[nH]c(C(=O)OCC)c1C | nt | -2 | -28 | nt | 9 | 0
Cc1ccc(C2NC(=O)c3c(sc(C)c3C)N2)c(O)c1 (stereo unspecified) | 98* | -24 | nt | nt | 8 | 25
CCn1c(CCNC(=O)c2cccs2)nnc1SCC(=O)Nc1nc(-c2ccccc2)cs1 | 44* | 0 | nt | nt | nt | nt
C/C=C/c1ccc2c(c1)O[C@H](CN(C)C(C)=O)[C@@H](C)CN([C@@H](C)CO)S2(=O)=O | -5 | nt | nt | 2 | nt | nt
Nc1ccc(C(=O)OCCc2ccccc2)cc1 | -12 | -107 | -82 | -15 | 60* | 101*
Oc1c(C(Nc2nc3ccccc3s2)c2ccco2)ccc2cccnc12 (stereo unspecified) | -3 | 33 | nt | nt | 17 | -38
O=C(COC(=O)C1CC1)c1c[nH]c2ccccc12 | 48* | -67 | nt | nt | nt | 63
Cc1cc(NS(=O)(=O)c2ccc(NC(=O)Nc3cccc(Cl)c3)cc2)no1 | -1 | 11 | -9 | nt | -7 | nt
O=C(C[C@@H]1C[C@@H]2c3cc(NC(=O)Nc4ccccc4F)ccc3O[C@@H]2[C@@H](CO)O1)NCc1ccc(Oc2ccccc2)cc1 | 3 | nt | -1 | -1 | nt | nt
SMILES | esBAF inh | TRPM1 prom inh | PAX8 inh HTS | EWS-Fli inh | Wnt act | MITF act
Cc1noc(C)c1NC(=O)Nc1ccc2c(c1)C(=O)N([C@H](C)CO)C[C@H](C)[C@H](CN(C)S(=O)(=O)c1ccc(Cl)cc1)O2 | -1 | nt | nt | 1 | nt | nt
O=C(c1cn(Cc2ccccc2)nc1-c1ccccc1)N1CCN(c2ccccn2)CC1 | -1 | 24 | 14 | 54* | -11 | -24
CCCn1cnc2c(SCCc3ccccc3)nc(N)nc21 | 61* | -44 | -129 | -61 | 1 | 44
COCC(=O)Nc1ccc2c(c1)OC[C@H](C)N(C(=O)Cc1ccccn1)C[C@H](C)[C@H](OC)CN(C)C2=O | -1 | nt | nt | 0 | nt | nt
CC(C(=O)O/N=C(\N)c1ccccn1)c1ccc([N+](=O)[O-])cc1 (stereo unspecified) | nt | -2 | -49 | -30 | 0 | 2
C[C@H](CO)N1C[C@H](C)[C@H](CN(C)C(=O)Nc2ccc(F)cc2)OCCCC[C@H](C)Oc2ccc(NS(=O)(=O)c3ccc(Cl)cc3)cc2C1=O | 4 | nt | 61* | 6 | nt | nt
CC(C)C(=O)Nc1nnc(NC(=S)Nc2ccccc2)s1 | 76* | -31 | -88 | -59 | 8 | 37
CC=Cc1ccc2n(c1=O)C[C@H]1[C@H](CO)[C@@H](C(=O)NCC)[C@@H]2N1C(C)=O (mixture of isomers) | 0 | nt | -16 | 29 | nt | nt
COc1cccc(NC(=O)N2CCc3ccccc3C2)c1 | 50* | -78 | -168 | -118 | 26 | 79
COc1cc([N+](=O)[O-])cc(/C=N/NC(=O)c2ccc(NC(=O)c3ccc(C)cc3)cc2)c1O | -85 | 72* | 30 | 29 | -8 | -71
COc1cc(/C=N/NC(=O)c2cccc([N+](=O)[O-])c2)ccc1OCc1ccc(C)cc1 | 56* | -68 | -178 | nt | ? | 69
CCCSCCCNC(=O)c1ccc(NC(=O)C2=CSCCO2)cc1 | 55* | -33 | -8 | nt | 0 | 8
Cc1cc2oc(=O)cc(COC(=O)c3n[nH]c4ccccc34)c2cc1C | 34 | -96 | nt | nt | nt | 92*
O=C(O)c1cc(/C=C/c2ccc(N3CCOCC3)c([N+](=O)[O-])c2)nc2ccccc12 | nt | 6 | 1 | -21 | 34* | -1
CC1=NOC(=O)/C1=C\c1ccc(-c2cccc(Cl)c2)o1 | -10 | 76* | nt | nt | nt | -76
Nc1c(C(=O)N2CCCCC2)sc(=S)n1-c1ccccc1 | 13 | 1 | nt | nt | nt | 0
C[C@H](CO)N1C[C@H](C)[C@H](CN(C)C(=O)Nc2ccccc2)OCCCC[C@H](C)Oc2ccc(NC(=O)Nc3ccc4c(c3)OCO4)cc2C1=O | 49* | nt | 17 | -11 | nt | nt
CO[C@H]1CC[C@@H]2CCOc3ccc(C#N)cc3C(=O)N(C)CCCC(=O)N(C)C[C@H]1O2 | -1 | nt | -10 | 1 | nt | nt
